This is an account of results in PubChem BioAssay (NCI).

Where “and” joins values, the source holds several entries; their conditions need not be identical. Equal values may be shown once. This is part of a sample that, as a whole, favours compounds with a hit. Of some 83,000 tested, about 20% had one in any assay.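 The endpoint reported here, percent growth, reads 100 for growth as untreated, 0 for no net growth and -100 for all cells dead.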 Unmarked numbers belong to inactive results. Calls of active or inactive are those of the source. How the source made its calls: active means growth percent below 10; inactive means the rest.

The subject of this assay is MDA-MB-468 breast. Put plainly: NCI-60 one-dose screen, 48 h (100 = growth as untreated, 0 = no growth, -100 = all killed). Conditions: 10 µM unless noted.
Take `COc1ccc(Cn2cc(C(=O)N=Nc3c(O)[nH]c4ccc(Br)cc34)nn2)cc1`: the growth was 96.8%.

Turning to `O=C(O)c1ccc(-c2ccc(/C=N/Nc3nc(Nc4ccccc4)nc(N4CCCCC4)n3)o2)cc1`, the growth was 92.1%.

Turning to `Cc1c(C(N)=O)sc2c1c(=O)n(Cc1ccccc1)c1nnc(-c3ccc(Br)cc3)n21`, the growth was 29.8%.

As for `Nc1n[nH]c2cccc(C#Cc3cccc(C(=O)Nc4cccc(C(F)(F)F)c4)c3)c12`, the growth is 101%.

On to `Cc1ccc2cc3c(N)c4c(C)ccc(C)c4nc3nc2c1`, for which the growth is 29.9%.

`O=C(Cn1c[n+](CC(=O)c2ccc([N+](=O)[O-])cc2)c2ccccc21)Nc1cccc2cccnc12`: the growth is 9.02% (active).

As for `CC[C@@H]1NC(=O)[C@@H]2CCCCN2C(=O)[C@@H]2CCCN2C(=O)[C@@H](NC(=O)[C@H](Cc2cc(F)cc(F)c2)NC(=O)Nc2ccc(C3CC3)cc2F)[C@H](C)OC(=O)[C@@H]2C[C@@H](C)CN2C1=O`, the growth is -33.6% (active).

For the compound `CCCCCCc1nc2c(c(C)nn2-c2ccccc2)c2c1CCCCC2`, the growth is 127%.

For the compound `COc1cccc2c1C(=O)c1c(O)c3c(c(O)c1C2=O)C[C@@](O)(/C(C)=N/NC(=O)c1ccc(Cl)cc1)C[C@@H]3OC1CC(N)C(O)C(C)O1` (stereo not given in full), the growth is -65.1% (active).

With `C[C@]12CC[C@@H]3c4cc(OC(F)F)c(OS(N)(=O)=O)cc4CC[C@H]3[C@@H]1CC[C@@H]2O`, the growth was -24.2% (active).

Consider `COC(=O)[C@H](Cc1cnc[nH]1)NC(=O)[C@@H](NC(=O)Nc1cc(C(F)(F)F)cc(C(F)(F)F)c1)C(C)C`, for which the growth is -60.9% [100 µM] (active).

`CCCCCCCCCCCCCCCC[N+]1(C)CCCC1c1cccnc1` (stereo not given): the growth is -15.8% (active).

With `O=C(O)/C(=C\c1ccc(Cl)cc1)c1ccc(Cl)cc1`, the growth is 78.9%.

As for `COc1ccccc1N1CCN(CCn2c(=O)c3c(c4ccccc4n3C)n(C)c2=O)CC1`, the growth was 92%.

Take `COc1ccc(-c2nc(SCC(C)C)nc(N/N=C\c3cccc([N+](=O)[O-])c3)c2C#N)cc1`: the growth was 58.1%.

For `NC(N)=N/N=C/c1ccc([N+](=O)[O-])cc1`, the growth is 85.5%.

As to `C=C1C(=O)O[C@H]2[C@H]1CC/C(COC(=O)CCCCC(=O)OC/C1=C/CC[C@@]3(C)O[C@H]3[C@H]3OC(=O)C(=C)[C@@H]3CC1)=C\CC[C@@]1(C)O[C@@H]21`, the growth is 45.5%.

On to `NC(=S)N/N=C/c1ccc(OC(=O)COc2cc(Cl)c(Cl)cc2Cl)cn1`, for which the growth was -0.374% (active).

Turning to `CCOC(=O)c1ccc(NCCC(=O)O)cc1`, the growth was 95.5%.

Turning to `Clc1ccc2c(c1)C(Br)c1cc(Cl)cc(Cl)c1-2` (stereo not given), the growth is 96.7%.

Take `CNC(=O)c1ccc(C)c(-n2c(C)cc(OCc3ccc(F)cc3F)c(Br)c2=O)c1`: the growth was 53.4% and 63.5%.

`CCNCCCn1c2c(c3ccc(F)cc3c1=O)C(=O)c1cc(OC)cnc1-2`: the growth is -75.7% (active).

Turning to `Cc1cccc[n+]1C1c2ccccc2-c2ccccc21`, the growth is 68.5%.

Consider `CCOC(=O)C1=C(c2ccccc2)N=C2SC=C(c3cccc([N+](=O)[O-])c3)N2C1c1ccc(O)cc1` (stereo not given), for which the growth is 93.7%.

`NN=C(c1ccc(Cl)cc1)c1ccc(Cl)cc1`: the growth was 111%.

As to `CCNC(=O)Oc1ccc(/C(=C(/C)Cc2ccc(OC)cc2)c2ccc(OCCN3CCCCCC3)cc2)cc1`, the growth is 51.8%.

As for `O=C(Nc1cccc(C2=NCCN2)c1)c1ccc(N=Nc2ccc(C(=O)Nc3cccc(C4=NCCN4)c3)cc2)cc1`, the growth was 6.96% (active).

Regarding `COc1ccc2c(c1)Oc1nc(N)c(C#N)c(N)c1C2Sc1ccc(O)cc1` (stereo not given), the growth was 18.8%.

For `C#Cc1ccc(NC(=O)Cc2ccc(/C=C/C(=O)c3nccn3C)cc2)cc1`, the growth was 33.8%.

On to `Clc1ccccc1-c1nc(Nc2nc3ccccc3s2)nc(C(Cl)(Cl)Cl)n1`, for which the growth is -24.6% (active).

As for `Cc1cc(N)c2cc(NC(=O)/C=C\c3ccccc3Cl)ccc2n1`, the growth was -81.1% (active).

For the compound `Cc1c(CN2CCN(C(=O)[C@H](C)O)CC2)sc2c(N3CCOCC3)nc(-c3cnc(N)nc3)nc12`, the growth is -49.6% (active).

With `COc1cc(C(=O)/C=C/c2c(C)n([O-])c3ccc(C(F)(F)F)cc3[n+]2=O)cc(OC)c1OC`, the growth is 36.8%.

As to `O=[N+]([O-])c1cccc(/C=N\Nc2ccccc2)c1`, the growth was 81.4%.

With `CCOC(=O)N(O)c1ccc(/C=C/c2ccccc2)cc1`, the growth is -59.5% (active) and -52.6% (active).

Turning to `COc1ccc2[nH]c(O)c(N=NC(=O)c3oc4ccccc4c3C)c2c1`, the growth was 19.9%.

For the compound `CCO/C=N/C1=C(C#N)C(c2ccc(F)cc2)c2sc3c(C)cccc3c2O1` (stereo not given), the growth is 6% (active).

With `COc1ccc(/C=C/C(=O)c2ccc(Nc3ncnc4ccccc34)cc2)cc1OC`, the growth was 60.7%.

As for `COc1ccc(-c2ccc(C)n2-c2ccc(-c3nc4cc(Cl)ccc4s3)cc2)cc1`, the growth was -30.7% (active).

As to `N#Cc1c(-c2cccs2)cc(-c2cnccn2)nc1SCC(=O)N/N=C/c1ccccc1`, the growth is 9.18% (active).
